Results taken from PubChem BioAssay AID900 (National Center for Advancing Translational Sciences (NCATS), 2007).
“And” between values parts separate entries of the source, which are not always exact repeats. Equal entries are not always repeated. The whole screen tested about 75,000 compounds, of which about 20 (0.03%) were called active. Inconclusive results (about 1%) are left out. Calls come from the whole dose curve; as a rule, active = well fitted inhibition curve with a large enough effect; inconclusive = small, poorly fitted or top-dose-only effect; inactive = flat fitted curve, though single readings scatter. Not all results are given here.

These compounds were tested against Caspase-1 (Homo sapiens) (UniProt P29466) (assay: qHTS Assay for Allosteric/Competitive Inhibitors of Caspase-1). Details: Caspase-1 enzyme, Ac-WEHD-AFC fluorogenic rate; series mostly up to 57.5 µM.
From the text: NIH Molecular Libraries Screening Centers Network [MLSCN]
NIH Chemical Genomics Center [NCGC]
PI Name: Dr. James Wells,
Dr. Enrique Perez-Paya, Dr.Janice Williams, Dr. Dennis Wolan, a person
The caspases (Cysteine Aspartyl Protease) comprise a related family of 14 dimeric proteases that are critical mediators of apoptosis (programmed cell death) and inflammation. The caspases represent an important class of drug targets for stroke, ischemia, cancer and inflammatory diseases. […] One goal of this project was to identify compounds that act as allosteric inhibitors via stabilizing the procaspase form of the enzyme. Previous work in Well's laboratory has shown that such allosteric inhibitors can be identified and these act by binding at the dimer interface of enzyme (Hardy, Lam et al., 2004).
The biochemical assay was configured using purified caspase 1 at a high enzyme concentration to promote formation of the homodimers and thus facilitate the identification of allosteric inhibitors. The overall goal was to identify reversible inhibitors with better drug-like properties than the currently available set of aspartyl-containing peptidomimetics that covalently bind the active site. Caspase 1 was assayed using the profluorescent substrate Ac-WEHD-AFC. After initiation of the assay with substrate the plates were rapidly read using an automated robotic system (Kalypsys, Inc.) to maintain consistent timing. A kinetic mode of detection was used where the initial rate was collected (estimated final product formation was ~10%). Compounds were screened as a concentration-titration series that ranged from 57 uM to 0.7 nM. Below is the protocol used for caspase 1.
NCGC Assay Protocol Summary:
Caspase 1 was prepared in buffer (50 mM HEPES pH 7.5, 50 mM KCl, 200 mM NaCl, 10 mM DTT, 0.1% CHAPS) at a concentration of 66.6 nM and 3 uL was dispensed to all wells using black solid Kalypsys 1536-well plates. 20 nL of DMSO containing compounds was added using a pin-tool (Kalypsys Inc.) to columns 5-48. Then 20 nL of DMSO solution from a control plate was added to columns 1-4. Controls were: Column 1, 16 point titration with each concentration in duplicate (1:1 dilutions in DMSO; final starting concentration was 57 uM) of the caspase 1 inhibitor Ac-WEHD-CHO (Alexis Biochemicals); Column 2, a 16 point titration with each concentration in duplicate of the free AFC fluorophore prepared in DMSO (Alexis Biochemicals), final starting was 40 uM; Column 3 neutral (DMSO only) control; Column 4: DMSO alone, to serve as a negative control (no substrate was added). Then 1 uL of 20 uM the substrate Ac-WEHD-AFC (Alexis Biochemicals) prepared in the same buffer was dispensed to all wells except columns 2 and 4 and the plates were immediately transferred (< 1 min) to the Viewlux. The plates were then exposed using 405 nm excitation/520 nm emission filters for 4 sec and read at 20 sec intervals for 3 min. Final enzyme concentration was 50 nM and the final substrate concentration was 5 uM.
Concentration-response curves were fitted to the data calculated from slope of the linear regression of fluorescent intensity versus time (the rate). The concentration-effect curves were then classified based on curve quality (r2), response magnitude and degree of measured activity. […] Inconclusive compounds had appreciable concentration-dependent effects on both the measured rate and the interpolated basal fluorescence intensity at the start of the reaction but where the basal fluorescent intensity was marginal (e.g. < 10-fold). Inconclusive compounds also encompass highly fluorescent compounds (>100-fold increases in fluorescent intensities values relative to controls) where artificial concentration-dependent decreases in the rate occurred at high compound concentrations due to fluorescent interferences.
Keywords: Caspase 1, proteases, profluorescent, MLSMR, MLSCN, NIH Roadmap, qHTS, NCGC
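Note: plate controls were vehicle for no effect and no substrate for full effect.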

Activity change, negative = inhibition, inactive:
O=C(Oc1cc(OC(=O)c2ccccc2)c2c(c1)OC(c1ccc(OC(=O)c3ccccc3)c(OC(=O)c3ccccc3)c1)[C@@H](OC(=O)c1ccccc1)C2)c1ccccc1 (stereo partly drawn)
O=C(/C(=N\O)n1cncn1)c1ccc(Br)cc1Br
CCC1(C)CC(=O)NC1=O (stereo not drawn)
Cc1c(S(=O)(=O)O)oc2c1C(=O)C(=O)c1c-2ccc2c1CCCC2(C)C
Cc1ccc(Cc2nc(-c3cccc(C)c3)no2)cc1
N#CCC(=O)NC(=O)NCC1CC1
CCCCC/C=C/C=C/C=O
Cc1noc(C)c1CSc1nnc2ccc3ccccc3n12
COc1ccc(/C=C/C(=O)c2ccc(OC)cc2O)cc1 -5.59% [at 11.5 µM]
CCC(CCC(C)C1CCC2C3CC=C4CC(O)CC[C@@]4(C)C3CC[C@@]12C)C(C)C (stereo partly drawn)
Nc1nc2nc(Cl)[nH]c2c(=O)[nH]1
COc1ccc(N2C(=O)C3CCCN3C2c2cccc(OC)c2)cc1 (stereo not drawn)
COc1ccccc1OCCNCC(O)COc1cccc2[nH]c3ccccc3c12 (stereo not drawn)
Clc1ccc(C2[C@H]3CN(CC4CCCCC4)[C@H](c4ccccc4)C34CC2(c2cccnc2)C4)cn1 (stereo partly drawn)
COC1C[C@@H](O[C@@H]2C(C)C(=O)OC(C)C(C)C(O)C(C)C(=O)[C@@]3(CO3)CC(C)C(OC3OC(C)CC(N(C)C)C3O)C2C)OC(C)[C@@H]1O (stereo partly drawn)
COc1ccc(C2C(C#N)=C(N)Oc3cc(N)ccc32)cc1OC (stereo not drawn)
CO[C@@H]1COC(=O)[C@H](Cc2ccccc2)NC(=O)C/C=C\[C@@H](C)[C@H](OC)COC(=O)[C@@H](C)NC(=O)C/C=C\[C@H]1C 0.468% [at 11.5 µM] and -0.511% [at 11.5 µM]
C=C(C)C1CC=C(CO)CC1 (stereo not drawn)
C[C@@H]1O[C@@H](OC[C@H]2O[C@@H](Oc3c(-c4cccc(O)c4O)oc4cc(O)cc(O)c4c3=O)[C@H](O)[C@@H](O)[C@@H]2O)[C@H](O)[C@H](O)[C@H]1O
BrC1C(Br)C(Br)C(Br)C(Br)C1Br (stereo not drawn)
CC1(C)OC(C(O)(c2ccccc2)c2ccccc2)C(C(O)(c2ccccc2)c2ccccc2)O1 (stereo not drawn) -8.99% [at 11.5 µM]
CCOc1ccc(Cn2nnc(C(=O)NCc3ccccc3)c2N)cc1
CC1C(O)CC2C(C(=O)O)=CO[C@@H](O[C@H]3OC(CO)C(O)C(O)C3O)C21 (stereo partly drawn)
Cc1cccc2c3c(ccc12)C1=C(C(=O)C3=O)C(C)CO1 (stereo not drawn)
C[C@@H]1CC[C@H]2[C@H](C)[C@H]3[C@H](C[C@H]4[C@@H]5CC=C6C[C@@H](O)CC[C@@]6(C)[C@@H]5C[C@@H](O)[C@]34C)N2C1 -2.52% [at 11.5 µM]
Cn1c(SCC(=O)N2CCOCC2)nnc1-c1ccc(NC(=O)c2ccccc2F)cc1
CC1CCCN(C(=O)c2ccc3c(c2)C(=O)N(CCC2=CCCCC2)C3=O)C1 (stereo not drawn)
CC(C)c1ccc(NC(=O)NC2CCCCC2)cc1
Nc1nc2[nH]c(=O)c(=O)[nH]c2c(=O)[nH]1
COC(=O)[C@@H]1C[C@H]2CC[C@H](O)C[C@H]2N1Cc1ccc(N2CCN(C)CC2)cc1
CC1O[C@@H](Oc2c(-c3ccc(O)c(O)c3)oc3cc(O)cc(O)c3c2=O)C(O)C(O)C1O (stereo partly drawn)
Cc1csc(-c2nc3ccccc3n2C)n1
Brc1cc(Br)c(Oc2cc(Br)c(Br)cc2Br)cc1Br
O=C(O)c1ccc(Cl)c(S(=O)(=O)Nc2ccccc2Cl)c1
CC(=O)OCC1OC(C#Cc2ccccc2Cl)C=CC1OC(C)=O (stereo not drawn) -0.455% [at 11.5 µM]
C[C@@H]1/C=C\CC(=O)OC[C@H]2O[C@@H](C=C[C@@H]2O)[C@H](C)/C=C\CC(=O)OC[C@H]2O[C@H]1C=C[C@@H]2O 0.74% [at 11.5 µM]
CC1CC[C@@]23CCC4(C)[C@@]5(C)CCC6C(C)(C)C(O)CC[C@@]6(C)C5C=C[C@@]4(OC2=O)C3C1C (stereo partly drawn)
CC(C)C1=CC2=CC[C@@H]3[C@](C)(CO)CCC[C@]3(C)C2CC1 (stereo partly drawn)
COc1ncnc2sc3c(c12)CCCC3
CN1CCC(CNC(=O)c2ccc(-n3c(=O)c(=O)[nH]c4ccccc43)cc2)CC1
O=C(O)[C@@H]1[C@@H](C(=O)O)[C@]23C[C@@]2(C(=O)O)[C@]2(C(=O)O)CCC3=C3CCCC312 -0.0959% [at 11.5 µM]
CN(C)Cc1c(C#N)c2ccccc2n1C
COCc1nnc(NC(=O)CS(=O)(=O)Cc2ccccc2)s1
CC(C)=CC1C(C(=O)O)C1(C)C (stereo not drawn)
CCC1=C(OC(=O)N(CC)CC)N2C(=O)OC(=NCC3CC3)[C@]2(C)[C@H]2C1=CC[C@H]1C(=O)N(CC(=O)OC)C(=O)[C@H]12
CN1CCc2nc(-c3ccccc3)c(-c3ccccc3)cc2C1 -1.85% [at 11.5 µM]
CC1(C)SC2C(NC(=O)COc3ccccc3)C(=O)N2C1C(=O)O (stereo not drawn)
O=c1ccc2cc(S(=O)(=O)N3CCN(c4ccccc4)CC3)ccc2o1
CCOC(=O)[C@]1(C(/C=C/c2ccco2)NC(=O)OC)CCCC1=O (stereo partly drawn) -4.71% [at 11.5 µM]
Cc1cnc(CNc2nc(-c3cccnc3)nc3ccccc23)cn1
O=C(COc1ccccc1)NCCc1nc2ccccc2[nH]1
COc1ccc(CNc2ncncc2-c2ccccc2OC)c(OC)c1
CCC[C@@H]1C[C@@]1(CCC)C(NC(=O)c1ccc(-c2ccccc2)cc1)c1cccc(Cl)c1 (stereo partly drawn)
Cc1cccc(-c2cc(=O)c3cc(C)ccc3o2)c1
COc1ccc(/C=C/NC(=O)c2ccc(OC)cc2)cc1 -1.51% [at 11.5 µM]
O=C(CN1CCOCC1)Nc1cc(Cl)ccc1Cl
COC(=O)NC(c1ccccc1)[C@]1(C(C)=O)CCCC1=O (stereo partly drawn) 0.536% [at 11.5 µM]
Cc1c2c(nc3ccccc13)-c1cccc(=O)n1C2
COc1ccc(C2CC(=O)c3c(O)cc(OC4OC(COC5OC(C)C(O)C(O)C5O)C(O)C(O)C4O)cc3O2)cc1O (stereo not drawn)
CC(=O)/C(=N\N=C(N)N)c1ccccc1 -1.52% [at 11.5 µM]
C[C@]12C=CC(=O)C=C1CC[C@@H]1[C@@H]2C(=O)C[C@@]2(C)[C@H]1CC[C@]2(O)C(=O)CO
CC1=C(/C=C/C(C)=C/C=C/C(C)=C/C=C/C=C(C)/C=C/C=C(C)/C=C/C2=C(C)CCCC2(C)C)C(C)(C)CCC1
O=C1[C@H]2[C@H]3[C@H](O)[C@H](O)C/C(=N/OCc4ccccc4)[C@H]3CC[C@@H]2C(=O)N1Cc1ccccc1 -0.986% [at 11.5 µM]
COC(=O)[C@@H]1C[C@@]2(O)[C@H](O)[C@H](O)[C@H](O)C[C@H]2N1Cc1ccc(C(C)(C)C)cc1
CC1(C)C(=O)C2(CCCCC2)C(=O)OC1c1cccs1 (stereo not drawn)
CCOc1ccccc1C1NC(=O)NC(C)=C1C(=O)OCc1ccco1 (stereo not drawn)
CN(C)c1cc2c(Nc3ccc4c(cnn4Cc4ccccc4)c3)ncnc2cn1
O=C(NCCN=C1NS(=O)(=O)c2ccccc21)c1ccc(S(=O)(=O)N2CCOCC2)cc1
CC1CCCCN1CCCNC(=O)c1ccc(-n2c(=O)c(=O)[nH]c3ccccc32)cc1 (stereo not drawn)
Nc1ncnc2c1ncn2C1CC(O)C(CO)O1 (stereo not drawn)
Cc1nnc(N(Cc2ccco2)C(=O)c2ccno2)s1
Cc1cc(Cl)ccc1N1C(=O)CC(SCCC(=O)O)C1=O (stereo not drawn)
Cc1cc(C(=O)N2CCN(c3ccccn3)CC2)c(C)o1
CC(=O)OC1CCC2(O)CC1(C)CCC1C2CC1(C)C (stereo not drawn)
O=S(=O)(c1ccccc1)N1CCC2(CC1)CN(Cc1nccs1)C2
COc1ccc2c3c1OC1CC(O)C=C[C@@]31CCN(C)C2 (stereo partly drawn)
COc1c2c(cc3occ(-c4ccc5c(c4)OCO5)c(=O)c13)OC(C)(C)C=C2
Cc1cc(C(=O)COC(=O)c2cccs2)c(C)n1-c1c(C)n(C)n(-c2ccccc2)c1=O
CC(C)CO
CC1(C)OC2CC(=O)OC[C@@]23C1CC(=O)[C@]1(C)C3CC[C@@]2(C)C(c3ccoc3)OC(=O)C3O[C@@]321 (stereo partly drawn)
O=C(NCCSc1ccccc1)c1ccco1
CN1CC(=O)N=C1N
COc1cc(OC)c2c(c1Cl)OC1(C2=O)C(O)=CC(=O)CC1C (stereo not drawn)
O=C1OC(C(O)CO)C(O)=C1O (stereo not drawn)
COC(=O)[C@@]1(Cc2ccccc2)[C@H]2c3cc(C(=O)N(C)C)n(CCSCCO)c3C[C@H]2CN1C(=O)c1ccccc1
C=C1C(=O)C23C(O)C1CCC2[C@]12COC3(O)C(O)C1C(C)(C)CC[C@H]2O (stereo partly drawn)
Oc1ccc2ccccc2c1C=NCc1c(O)ccc2ccccc12 -2.14% [at 11.5 µM]
Cc1cn(COC/C=C/c2ccccc2)c(=O)[nH]c1=O
CC(C)=CCC/C(C)=C/CC/C(C)=C/CC/C(C)=C/CO
CCc1c(C)c2c(C)[nH]nc2oc1=O
CCCC[C@@H]1C[C@H]1C(NC(=O)c1ccc(-c2ccccc2)cc1)c1ccc(-c2ccccc2)cc1 (stereo partly drawn)
Cc1c(C(=O)OCc2cc(=O)n3cc(Br)ccc3n2)oc2ccccc12
FC(F)(F)c1ccc(CN2C[C@@H]3C(c4ccccc4)C4(c5ccccc5)CC3(C4)[C@H]2c2ccccc2)cc1 (stereo partly drawn)
